Screening results: PubChem BioAssay, Broad Institute
Many of the other results were omitted from the sample, so hits are more common in it than they were.
IDE exosite FP = exo-site inhibitors of human insulin-degrading enzyme. P14735. purified IDE, FL-6b probe fluorescence polarization; stronger effect = lower value. z-score at 20 µM. actives 6.3% (n = 17,000);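 active = z-score of -3 or lower, meaning strong loss of probe binding signal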;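 also: His-tagged human IDE residues 42-1019 made in E. coli with 30 nM FL-6b probe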
Target sequence (P14735 42-1019 limits assumed): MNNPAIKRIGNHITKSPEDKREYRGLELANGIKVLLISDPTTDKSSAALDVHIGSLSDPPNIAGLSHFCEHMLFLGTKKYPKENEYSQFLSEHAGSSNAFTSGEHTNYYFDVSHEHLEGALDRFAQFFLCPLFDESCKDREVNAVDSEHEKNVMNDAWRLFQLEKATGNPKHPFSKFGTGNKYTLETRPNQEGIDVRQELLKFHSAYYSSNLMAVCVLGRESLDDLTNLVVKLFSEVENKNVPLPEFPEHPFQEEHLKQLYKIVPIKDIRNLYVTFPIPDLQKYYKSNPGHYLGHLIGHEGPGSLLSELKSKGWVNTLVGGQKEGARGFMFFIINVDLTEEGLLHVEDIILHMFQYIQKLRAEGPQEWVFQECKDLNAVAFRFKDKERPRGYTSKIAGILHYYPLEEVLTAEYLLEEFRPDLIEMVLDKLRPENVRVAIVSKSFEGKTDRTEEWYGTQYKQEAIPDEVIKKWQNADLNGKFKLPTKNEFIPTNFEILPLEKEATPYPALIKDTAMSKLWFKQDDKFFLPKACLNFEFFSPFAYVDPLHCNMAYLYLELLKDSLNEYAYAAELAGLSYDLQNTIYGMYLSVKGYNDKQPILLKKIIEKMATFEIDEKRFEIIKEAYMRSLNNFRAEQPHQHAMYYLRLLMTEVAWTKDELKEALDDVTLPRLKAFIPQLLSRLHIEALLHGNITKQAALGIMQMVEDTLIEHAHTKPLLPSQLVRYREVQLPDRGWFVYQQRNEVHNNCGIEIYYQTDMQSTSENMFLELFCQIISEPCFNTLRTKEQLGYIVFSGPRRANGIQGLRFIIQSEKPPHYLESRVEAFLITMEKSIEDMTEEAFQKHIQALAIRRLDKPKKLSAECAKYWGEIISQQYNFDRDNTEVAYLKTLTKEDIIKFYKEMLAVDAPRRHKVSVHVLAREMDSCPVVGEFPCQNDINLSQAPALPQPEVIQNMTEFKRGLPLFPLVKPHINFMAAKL
* marks the source's active call; other numbers are inactive results.

How did CO[C@@H]1CN(C)C(=O)c2ccc(NC(=O)c3ccccc3F)cc2OC[C@H](C)N(C)C[C@H]1C do in these assays?
IDE exosite FP: 1.08

What do the screens show for `O=C(CN1CCOCC1)NC[C@@H]1[C@@H](c2ccccc2)[C@@H](CO)N1CC1CC1`?
IDE exosite FP: 1.95

How did Cc1cccc(-c2ccc([C@H]3[C@@H](CO)N4CCCCN(S(=O)(=O)c5cn(C)cn5)C[C@H]34)cc2)c1 do in these assays?
IDE exosite FP: -11*

What do the screens show for `C/C=C/c1ccccc1[C@H]1[C@@H](C#N)N(C(=O)c2cccnc2)[C@@H]1CO`?
IDE exosite FP: 0.976

Results for N#C[C@@H]1[C@@H](c2ccc(-c3ccccc3F)cc2)[C@H](CO)N1C(=O)C1CC1 ?
IDE exosite FP: -3.11*

How did COCC(=O)N1CC(=O)N2[C@H](CO)[C@@H](c3ccc(C#Cc4cccc(OC)c4)cc3)[C@H]2C1 do in these assays?
IDE exosite FP: -1.18

Results for O=C(Nc1ccccc1F)N1CCCCN2[C@H](C1)[C@H](c1ccc(/C=C/c3ccccc3)cc1)[C@@H]2CO ?
IDE exosite FP: -0.832

What do the screens show for `O=C(C1CC1)N1CC(=O)N2[C@H](CO)[C@@H](c3ccc(C#CCc4ccccc4)cc3)[C@H]2C1`?
IDE exosite FP: 0.018

What do the screens show for `COCC(=O)N1CC(=O)N2[C@H](CO)[C@@H](c3ccc(C#Cc4cccc(OC)c4)cc3)[C@@H]2C1`?
IDE exosite FP: -4.46*

How did O=C1CN(Cc2ccc(F)cc2)C[C@@H]2[C@H](c3ccc(-c4cccnc4)cc3)[C@@H](CO)N12 do in these assays?
IDE exosite FP: 1.29

What do the screens show for `O=C(CN1CCOCC1)N1CCCCN2[C@@H](CO)[C@H](c3ccc(Br)cc3)[C@@H]2C1`?
IDE exosite FP: -0.963

What do the screens show for `O=C(C[C@@H]1CC[C@@H]2[C@H](COC[C@H](O)CN2CCC(F)(F)F)O1)NCC1CC1`?
IDE exosite FP: 1.23

Results for C[C@@H]1CCCCO[C@H](CN(C)CC2CC2)[C@H](C)CN([C@@H](C)CO)C(=O)c2cc(NC(=O)c3ccccc3)ccc2O1 ?
IDE exosite FP: -0.49

Results for O=C(Cc1ccccc1)N1CC(=O)N2[C@H](C1)[C@@H](c1ccc(-c3cccc(F)c3)cc1)[C@@H]2CO ?
IDE exosite FP: -3.51*

How did O=C(c1ccccn1)N1CC(=O)N2[C@H](C1)[C@H](c1ccc(C#CCc3ccccc3)cc1)[C@@H]2CO do in these assays?
IDE exosite FP: 0.0494

How did C/C=C/c1ccc([C@@H]2[C@@H](CO)N(C(=O)CC)[C@H]2CN(C)S(C)(=O)=O)cc1 do in these assays?
IDE exosite FP: 2.62

What do the screens show for `O=C(NC1CCCC1)N1CC(=O)N2[C@H](CO)[C@@H](c3ccc(-c4cccnc4)cc3)[C@H]2C1`?
IDE exosite FP: -1.77

How did COc1ccccc1-c1ccccc1[C@@H]1[C@@H](C#N)N(C(=O)C2CCC2)[C@@H]1CO do in these assays?
IDE exosite FP: 5.1

Results for O=C(Nc1cccc(F)c1)N1CC(=O)N2[C@H](CO)[C@H](c3ccc(-c4cccc(F)c4)cc3)[C@H]2C1 ?
IDE exosite FP: 0.29

Results for COc1cccc(-c2ccc([C@H]3[C@@H](CO)N4CCCCN(Cc5cncnc5)C[C@@H]34)cc2)c1 ?
IDE exosite FP: -2.69

What do the screens show for `O=C(Nc1ccccc1F)N1CC(=O)N2[C@H](CO)[C@H](c3ccc(-c4ccccc4)cc3)[C@@H]2C1`?
IDE exosite FP: -0.514

What do the screens show for `CC(C)NC(=O)N1CCCCN2[C@@H](CO)[C@H](c3ccc(C#C[C@@H](C)O)cc3)[C@@H]2C1`?
IDE exosite FP: 1.36

How did O=C(C[C@@H]1CC[C@H]2[C@@H](COC[C@H](O)CN2C(=O)c2cnccn2)O1)N1CCN(c2ccccc2)CC1 do in these assays?
IDE exosite FP: -0.593

Results for CCC(=O)N1CCCCN2[C@H](CO)[C@@H](c3ccc(-c4ccc(F)cc4)cc3)[C@H]2C1 ?
IDE exosite FP: 1.42

What do the screens show for `O=C(c1cccc(F)c1)N1CC(=O)N2[C@H](CO)[C@H](c3ccc(/C=C/c4ccccc4)cc3)[C@@H]2C1`?
IDE exosite FP: -2.7

How did COc1ccccc1CNC(=O)C[C@H]1CC[C@H]2[C@@H](COc3ccc(NC(C)=O)cc3C(=O)N2C)O1 do in these assays?
IDE exosite FP: -1.81

How did Cc1cccc(-c2ccc([C@@H]3[C@@H](CO)N4CCCCN(C(=O)c5ccncc5)C[C@H]34)cc2)c1 do in these assays?
IDE exosite FP: -3.06*

Results for O=C(NC[C@H]1[C@@H](c2ccccc2)[C@@H](CO)N1CC1CCCC1)C1CC1 ?
IDE exosite FP: 2.18

How did O=C(Cc1cccnc1)N1CC(=O)N2[C@H](CO)[C@H](c3ccc(-c4cccc(F)c4)cc3)[C@@H]2C1 do in these assays?
IDE exosite FP: -0.914

What do the screens show for `CCCC#Cc1ccc([C@@H]2[C@@H](CO)N3C(=O)CN(C(=O)Nc4ccc(F)cc4)C[C@H]23)cc1`?
IDE exosite FP: 4.74

How did COc1ccc(NC(=O)N2CCCCN3[C@H](CO)[C@@H](c4ccc(-c5ccccc5C)cc4)[C@H]3C2)cc1 do in these assays?
IDE exosite FP: -1.05

What do the screens show for `C/C=C/c1ccccc1[C@@H]1[C@H](C#N)N(C(=O)Cc2ccccn2)[C@H]1CO`?
IDE exosite FP: -0.393

How did O=C(CN1CCOCC1)N1CCCCN2[C@H](CO)[C@H](c3ccc(C#Cc4ccccc4)cc3)[C@@H]2C1 do in these assays?
IDE exosite FP: -12.9*

Results for COc1ccccc1-c1ccc([C@H]2[C@@H](C#N)N(C(=O)C3CC3)[C@@H]2CO)cc1 ?
IDE exosite FP: -3.17*

What do the screens show for `Cc1ccccc1S(=O)(=O)N1CC(=O)N2[C@H](C1)[C@H](c1ccc(C#CCC3CCCC3)cc1)[C@@H]2CO`?
IDE exosite FP: 5.5

How did CNC[C@H]1OCCCC[C@H](C)Oc2ccc(NS(=O)(=O)c3ccc(F)cc3)cc2C(=O)N([C@@H](C)CO)C[C@@H]1C do in these assays?
IDE exosite FP: 2.79

Results for CC(C)C#Cc1ccc([C@H]2[C@@H](CO)N3CCCCN(C(=O)NC(C)C)C[C@H]23)cc1 ?
IDE exosite FP: -1.82

What do the screens show for `O=C(c1cnccn1)N1CC(=O)N2[C@@H](CO)[C@H](c3ccc(C4=CCCCC4)cc3)[C@@H]2C1`?
IDE exosite FP: -1.6

Results for CCCC#Cc1ccc([C@@H]2[C@@H](CO)N3C(=O)CN(S(=O)(=O)Cc4ccccc4)C[C@H]23)cc1 ?
IDE exosite FP: 0.0744

What do the screens show for `COc1ccc(-c2ccc([C@H]3[C@H](CO)N4C(=O)CN(C(=O)C5CCCC5)C[C@@H]34)cc2)cc1`?
IDE exosite FP: 1.73

Results for C[C@@H]1C(=O)N[C@@H](c2ccc3c(c2)OCO3)CC=CC[C@H](C)Oc2ccccc2C(=O)N1C (mixture of isomers) ?
IDE exosite FP: 1.58

Results for COc1cccc(-c2ccc([C@@H]3[C@H](CO)N4CCCCN(C(=O)c5ccc(F)cc5)C[C@@H]34)cc2)c1 ?
IDE exosite FP: 0.212

What do the screens show for `COCC(=O)N1CCCCN2[C@H](CO)[C@@H](c3ccc(-c4ccccc4)cc3)[C@H]2C1`?
IDE exosite FP: 0.758

Results for O=C(c1ccccn1)N1CC(=O)N2[C@H](C1)[C@@H](c1ccc(C#CCc3ccccc3)cc1)[C@@H]2CO ?
IDE exosite FP: 0.383

How did COc1ccccc1S(=O)(=O)N[C@H]1C=C[C@H](CC(=O)N2CCOCC2)O[C@H]1CO do in these assays?
IDE exosite FP: 0.55

Results for O=C(NC1CCCCC1)N1CC(=O)N2[C@H](C1)[C@H](c1ccc(-c3ccccc3)cc1)[C@@H]2CO ?
IDE exosite FP: -0.347

How did COCC(=O)NC[C@H]1[C@H](c2ccc(C3=CCCC3)cc2)[C@H](CO)N1C(C)=O do in these assays?
IDE exosite FP: 4.8
